Measured values taken from PubChem BioAssay AID1159580 (chemical genetic matrix, 2015).
Values joined by “and” are separate entries in the source; they are usually repeats but may differ in a detail not shown here. Identical values can stand only once. The whole screen tested about 5,500 compounds, of which about 2,000 (36%) were called active. Inconclusive results (about 18%) are left out. Cut-off read from the data, not from the text of the source: active = normalized growth mostly below about 0.91 (no sharp cut-off); inconclusive = no clear call, values can overlap the other calls; inactive = mostly above about 0.92. This is one part of the list.

Test: chemical genetic growth profiling, strain panel (AID 1159580);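 note: tested at 20 µM; growth read once vehicle control cultures reached saturation at 30 °C; 1 = growth at the plate median or of vehicle wells; lower values mean less growth of the strain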
Conditions: growth OD

Measured: normalized growth

CO[C@@H]1C[C@H](O[C@H]2CC[C@]3(C)C4CC[C@]5(C)[C@@H](C6=CC(=O)OC6)CC[C@]5(O)[C@@H]4CC[C@]3(O)C2)O[C@H](C)[C@@H]1O (some centres not stated)
inactive: S. cerevisiae deletion strains, locus YBR021W, strain FUR4, active compounds read low 0.961 | S. cerevisiae deletion strains, locus YBR229C, strain ROT2, active compounds read low 1 | S. cerevisiae deletion strains, locus YCL029C, strain bik1, active compounds read low 1.02 | S. cerevisiae deletion strains, locus YDL035C, strain GPR1, active compounds read low 0.905 | S. cerevisiae deletion strains, locus YDL074C, strain BRE1, active compounds read low 0.987 | S. cerevisiae deletion strains, locus YDL101C, strain DUN1, active compounds read low 1.02 | S. cerevisiae deletion strains, locus YDL134C, strain PPH21, active compounds read low 1 | S. cerevisiae deletion strains, locus YDL185W, strain tfp1, active compounds read low 1.05 | S. cerevisiae deletion strains, locus YDR101C, strain arx1, active compounds read low 1.01 | S. cerevisiae deletion strains, locus YDR162C, strain NBP2, active compounds read low 0.881 | S. cerevisiae deletion strains, locus YDR318W, strain mcm21, active compounds read low 0.987 | S. cerevisiae deletion strains, locus YDR388W, active compounds read low 1 | S. cerevisiae deletion strains, locus YEL061C, strain CIN8, active compounds read low 1.01 | S. cerevisiae deletion strains, locus YER110C, active compounds read low 1.02 | S. cerevisiae deletion strains, locus YER155C, strain BEM2, active compounds read low 1.01 | S. cerevisiae deletion strains, locus YER167W, strain BCK2, active compounds read low 0.95 | S. cerevisiae deletion strains, locus YGL078C, strain dbp3, active compounds read low 0.96 | S. cerevisiae deletion strains, locus YGL086W, strain mad1, active compounds read low 0.935 | S. cerevisiae deletion strains, locus YGL248W, strain PDE1, active compounds read low 1.02 | S. cerevisiae deletion strains, locus YGR078C, strain PAC10, active compounds read low 0.926 | S. cerevisiae deletion strains, locus YGR252W, strain gcn5, active compounds read low 0.844 | S. cerevisiae deletion strains, locus YHR030C, strain SLT2, active compounds read low 1.02 and 1.05 | S. cerevisiae deletion strains, locus YHR079C, strain IRE1 (second series), active compounds read low 1.02 | S. cerevisiae deletion strains, locus YHR079C, strain IRE1, active compounds read low 1.07 | S. cerevisiae deletion strains, locus YHR094C, strain hxt1, active compounds read low 1.02 | S. cerevisiae deletion strains, locus YHR129C, strain ARP1, active compounds read low 1.01 | S. cerevisiae deletion strains, locus YIL066C, strain RNR3, active compounds read low 0.956 | S. cerevisiae deletion strains, locus YIL073C, strain SPO22, active compounds read low 1.04 | S. cerevisiae deletion strains, locus YIR030C, strain dcg1, active compounds read low 1.01 | S. cerevisiae deletion strains, locus YJL095W, strain BCK1, active compounds read low 1.03 and 1.05 | S. cerevisiae deletion strains, locus YJL134W, strain LCB3, active compounds read low 1.01 | S. cerevisiae deletion strains, locus YJL168C, strain set2, active compounds read low 1.02 | S. cerevisiae deletion strains, locus YJL187C, strain SWE1 (second series), active compounds read low 1.04 | S. cerevisiae deletion strains, locus YJR043C, strain POL32, active compounds read low 0.949 | S. cerevisiae deletion strains, locus YJR066W, strain TOR1, active compounds read low 0.987 | S. cerevisiae deletion strains, locus YJR075W, strain HOC1, active compounds read low 0.901 | S. cerevisiae deletion strains, locus YKL009W, strain mrt4, active compounds read low 0.917 | S. cerevisiae deletion strains, locus YKL068W, active compounds read low 0.996 | S. cerevisiae deletion strains, locus YLR039C, strain RIC1, active compounds read low 0.887 | S. cerevisiae deletion strains, locus YLR058C, strain SHM2, active compounds read low 1.01 | S. cerevisiae deletion strains, locus YLR102C, strain apc9, active compounds read low 1.03 | S. cerevisiae deletion strains, locus YLR113W, strain HOG1, active compounds read low 0.964 | S. cerevisiae deletion strains, locus YLR262C, strain YPT6, active compounds read low 0.879 | S. cerevisiae deletion strains, locus YLR268W, strain sec22, active compounds read low 0.95 | S. cerevisiae deletion strains, locus YLR330W, strain CHS5, active compounds read low 1.01 | S. cerevisiae deletion strains, locus YLR342W, strain FKS1 (second series), active compounds read low 0.953 | S. cerevisiae deletion strains, locus YLR371W, strain rom2, active compounds read low 1.05 | S. cerevisiae deletion strains, locus YML016C, strain PPZ1, active compounds read low 1 | S. cerevisiae deletion strains, locus YML032C, strain rad52, active compounds read low 0.988 | S. cerevisiae deletion strains, locus YML124C, strain tub3, active compounds read low 1.02 | S. cerevisiae deletion strains, locus YMR078C, strain ctf18, active compounds read low 1.02 | S. cerevisiae deletion strains, locus YMR263W, strain SAP30, active compounds read low 1.02 | S. cerevisiae deletion strains, locus YMR307W, strain GAS1, active compounds read low 0.815 | S. cerevisiae deletion strains, locus YNL067W, strain RPL9B, active compounds read low 0.99 | S. cerevisiae deletion strains, locus YNL128W, strain TEP1, active compounds read low 0.925 | S. cerevisiae deletion strains, locus YNL153C, strain GIM3, active compounds read low 1.03 | S. cerevisiae deletion strains, locus YNL183C, strain NPR1, active compounds read low 0.988 | S. cerevisiae deletion strains, locus YNL233W, strain BNI4, active compounds read low 0.941 | S. cerevisiae deletion strains, locus YNL250W, strain rad50, active compounds read low 0.964 | S. cerevisiae deletion strains, locus YNL271C, strain bni1, active compounds read low 0.999 | S. cerevisiae deletion strains, locus YNL298W, strain CLA4, active compounds read low 0.944 | S. cerevisiae deletion strains, locus YNL307C, strain MCK1, active compounds read low 1.02 | S. cerevisiae deletion strains, locus YNL322C, strain KRE1, active compounds read low 0.999 | S. cerevisiae deletion strains, locus YNR052C, strain pop2, active compounds read low 1.02 | S. cerevisiae deletion strains, locus YOL012C, strain htz1 2.27 | S. cerevisiae deletion strains, locus YOL147C, strain pex11, active compounds read low 1.02 | S. cerevisiae deletion strains, locus YOR061W, strain CKA2, active compounds read low 1.01 | S. cerevisiae deletion strains, locus YOR069W, strain VPS5, active compounds read low 1.01 | S. cerevisiae deletion strains, locus YOR136W, strain idh2, active compounds read low 0.983 | S. cerevisiae deletion strains, locus YOR144C, strain elg1, active compounds read low 1.01 | S. cerevisiae deletion strains, locus YOR231W, strain MKK1, active compounds read low 1.05 | S. cerevisiae deletion strains, locus YOR316C, strain cot1, active compounds read low 1.02 | S. cerevisiae deletion strains, locus YPL055C, strain LGE1, active compounds read low 0.877 | S. cerevisiae deletion strains, locus YPL256C, strain CLN2, active compounds read low 1.11 | S. cerevisiae deletion strains, locus YPR119W, strain clb2, active compounds read low 1.02 | S. cerevisiae deletion strains, locus YPR141C, strain kar3, active compounds read low 1.02 | S. cerevisiae deletion strains, locus YPR163C, strain tif3, active compounds read low 0.993 | S. cerevisiae deletion strains, locus YPR167C, strain met16, active compounds read low 0.934 | S. cerevisiae deletion strains, strain wtn01, active compounds read low 0.921
active: S. cerevisiae deletion strains, locus YAL013W, strain DEP1, active compounds read low 0.869 | S. cerevisiae deletion strains, locus YDL192W, strain arf1, active compounds read low 0.888 | S. cerevisiae deletion strains, locus YDR502C, strain sam2, active compounds read low 0.893 | S. cerevisiae deletion strains, locus YGR135W, strain pre9, active compounds read low 0.865 | S. cerevisiae deletion strains, locus YHR200W, strain rpn10, active compounds read low 0.92 | S. cerevisiae deletion strains, locus YIL125W, strain kgd1, active compounds read low 0.926 | S. cerevisiae deletion strains, locus YKL085W, strain MDH1 (second series), active compounds read low 0.897 | S. cerevisiae deletion strains, locus YKL085W, strain MDH1, active compounds read low 0.897 | S. cerevisiae deletion strains, locus YKR001C, strain vps1, active compounds read low 0.76 | S. cerevisiae deletion strains, locus YLR418C, strain cdc73, active compounds read low 0.651 | S. cerevisiae deletion strains, locus YMR223W, strain ubp8, active compounds read low 0.889 | S. cerevisiae deletion strains, locus YOR184W, strain ser1, active compounds read low 0.606 | S. cerevisiae strains, strain wild type, active compounds read low 0.899
